The values below come from PubChem BioAssay (EPA / NIEHS).

Assay [1] concerns the target Luciferin 4-monooxygenase (Photinus pyralis) (UniProt P08659). Kind of assay: CCTE_Simmons_QuantiLum_inhib_2: CCTE's Firefly Luciferase Inhibition Assay, Simmons Lab (AID 2283767).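 As to AC50: potency for inhibitors that lower luciferase luminescence relative to DMSO.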 In a few lines: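 Luminescence loss relative to DMSO vehicle defines inhibition; detection reagent containing 150 uM D-luciferin and 147 uM dATP (final, pH 7.8) is injected immediately before each read. Enzyme is preincubated with an 8-point titration (5 nM–87.5 uM final) for 30 min at 37C.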

A short description of assay [2]: ACEA_AR_agonist_AUC_viability: ACEA Biosciences xCELLigence Real-Time Cell Analysis on Androgen Receptor Agonism for Viability (AID 2283775).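 As to AC50: viability read 80 hours after compound addition.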 In a few lines: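 Real-time impedance tracking of 22Rv1 growth, readings every 5 min for 5 h then hourly; area-under-curve viability endpoint at 80 hours, relative to DMSO. Compounds at eight concentrations, 1:4 steps, top 100 uM, n = 2.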

Assay [3] can be described thus: ACEA_AR_antagonist_AUC_viability: ACEA Biosciences xCELLigence Real-Time Cell Analysis on Androgen Receptor Antagonism for Viability (AID 2283776).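 Also: hits lower the growth signal relative to DMSO meaning cytotoxicity.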 In a few lines:
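22Rv1 human prostate cancer cells were seeded on electrode plates, monitored overnight, then exposed to eight 1:4 dilutions from 100 uM final. Impedance-based growth kinetics at 80 h gave an AUC viability endpoint normalized to DMSO.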

Assay [4] deals with chicken Androgen Receptor (AR), gene 422165. Kind of assay: ATG_chAR_XSP1: Attagene TRANS-FACTORIAL Multi-Species (XSP1) HepG2 Assay for chicken Androgen Receptor (AR) (AID 2283768). In a few lines: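 HepG2 cells transiently transfected with multiplexed GAL4-UAS reporter units expressing chimeric chicken AR-Gal4; 3 nM 6-alpha-fluorotestosterone for partial AR stimulation; 24 h after dosing, reporter mRNA by RT-PCR and capillary electrophoresis, gain-of-signal versus DMSO.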

Assay [5] has as its target zebrafish Estrogen Receptor (ESR1), esr1 (gene 259252) (UniProt P57717). Kind of assay: ATG_zfER1_XSP1: Attagene TRANS-FACTORIAL Multi-Species (XSP1) HepG2 Assay for zebrafish Estrogen Receptor (ESR1) (AID 2283772). In a few lines: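 Trans-activation readout: transfected zebrafish ER-Gal4 drives a UAS reporter in human HepG2 liver cells. After 24 h compound exposure (medium containing 3 nM 6-alpha-fluorotestosterone), induced reporter transcripts were quantified by RT-PCR with capillary electrophoresis, relative to DMSO.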

In assay [6] the test system is zebrafish Estrogen Receptor (ESR2B), gene 317733. Kind of assay: ATG_zfER2b_XSP1: Attagene TRANS-FACTORIAL Multi-Species (XSP1) HepG2 Assay for zebrafish Estrogen Receptor (ESR2B) (AID 2283773). In a few lines:
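HepG2 cells transiently transfected with GAL4-UAS reporter units for chimeric zebrafish ER2b-Gal4, with 3 nM 6-alpha-fluorotestosterone present; reporter mRNA measured 24 h after dosing by RT-PCR and capillary electrophoresis, gain versus DMSO.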

The test system of assay [7] is frog Estrogen Receptor (ESR2), gene 100174814. Kind of assay: ATG_frER2_XSP1: Attagene TRANS-FACTORIAL Multi-Species (XSP1) HepG2 Assay for frog Estrogen Receptor (ESR2) (AID 2283774). In a few lines: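 HepG2 cells transiently transfected with GAL4-UAS reporter units expressing chimeric frog ER-Gal4; 3 nM 6-alpha-fluorotestosterone present. After 24 h dosing, reporter mRNA quantified by RT-PCR and capillary electrophoresis; gain-of-signal fitted relative to DMSO.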

Assay [8] deals with frog Estrogen Receptor (ESR1), gene 398734. Kind of assay: ATG_frER1_XSP1: Attagene TRANS-FACTORIAL Multi-Species (XSP1) HepG2 Assay for frog Estrogen Receptor (ESR1) (AID 2283777). In a few lines:
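HepG2 cells transiently transfected with frog ER–GAL4 chimera and GAL4-UAS reporter, with 3 nM 6-alpha-fluorotestosterone present; 24 h dosing, reporter mRNA quantified by RT-PCR and capillary electrophoresis, gain of signal versus DMSO.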

Assay [9] relates to zebrafish Estrogen Receptor (ESR2A), gene 317734. Kind of assay: ATG_zfER2a_XSP1: Attagene TRANS-FACTORIAL Multi-Species (XSP1) HepG2 Assay for zebrafish Estrogen Receptor (ESR2A) (AID 2283778). In a few lines: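 HepG2 cells transiently transfected with GAL4-UAS reporter units driven by a zebrafish ESR2A–Gal4 chimera; 24 h compound exposure with 3 nM 6-alpha-fluorotestosterone present. Reporter mRNA measured by RT-PCR with fluorescent capillary electrophoresis, fitted positive versus DMSO.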

The target in assay [10] is chicken Estrogen Receptor (ESR1), ESR1 (gene 396099) (UniProt P06212). Kind of assay: ATG_chERa_XSP1: Attagene TRANS-FACTORIAL Multi-Species (XSP1) HepG2 Assay for chicken Estrogen Receptor (ESR1) (AID 2283779). In a few lines:
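HepG2 cells transiently transfected with GAL4-UAS reporter units for chimeric chicken ERα-Gal4, dosed 24 h with 3 nM 6-alpha-fluorotestosterone present. Reporter mRNA by RT-PCR and capillary electrophoresis; gain-of-signal fit versus DMSO.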

In assay [11] the test system is turtle Estrogen Receptor (ESR1), gene 101933533. Kind of assay: ATG_trERa_XSP1: Attagene TRANS-FACTORIAL Multi-Species (XSP1) HepG2 Assay for turtle Estrogen Receptor (ESR1) (AID 2283781). In a few lines:
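Turtle ERa as a GAL4 chimera in transiently transfected HepG2 cells; reporter mRNA quantified 24 h after dosing by RT-PCR and capillary electrophoresis. 3 nM 6-alpha-fluorotestosterone present; gain of signal versus DMSO.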

A short description of assay [12]: STM_H9_NormalizedViability: Cytotoxicity Assessment at 120 hours in the Stemina devTOX quickPredict H9 human embryonic stem cell (hESC)-based Assay (AID 2283784). In a few lines:
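Pluripotent H9 cells dosed, fresh medium plus compound q24h → cell layer read by CellTiter-Fluor → RFU blank-corrected, normalized to DMSO 0.1% mean. Loss-of-signal fit, DMSO as baseline.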

A short description of assay [13]: ACEA_ER_AUC_viability: ACEA Biosciences xCELLigence Real-Time Cell Analysis on Estrogen Receptor Agonism for Viability (AID 2283782).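 Also: continuous compound exposure with impedance area under curve over 80 h; hit means loss of impedance signal meaning reduced cell growth or viability.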 In a few lines:
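T47D cells preconditioned in phenol red-free RPMI with charcoal-stripped FBS, then dosed with 8-point 1:4 series from 100 uM (up to 0.5% DMSO). Impedance monitored up to ~80 h; area-under-curve loss versus DMSO taken as viability.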

The nature of assay [14]: ArunA_NOG_NeuriteLength: ArunA Biomedical's Neurite Outgrowth (NOG) Assay for Neurite Length (AID 2283757). In a few lines: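 Differentiated human H9-derived neurons were exposed for 48 h from seeding, then stained with Hoechst and βIII-tubulin. Automated high-content imaging gave total neurite length per valid neuron, counting processes >10 um. Loss of signal was scored versus DMSO.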

Assay [15] can be described thus: ArunA_NOG_NeuritesPerNeuron: ArunA Biomedical's Neurite Outgrowth (NOG) Assay for Neurites Per Neuron (AID 2283758). In a few lines: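 Differentiated human H9-derived neurons exposed to chemicals for 48 h from seeding, then stained with Hoechst and βIII-tubulin/DyLight 488. Automated imaging counted neurites (processes >10 um) per valid neuron; loss of signal versus DMSO scored.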

The nature of assay [16]: ArunA_NOG_BranchPointsPerNeurite: ArunA Biomedical's Neurite Outgrowth (NOG) Assay for Branch Points Per Neurite (AID 2283759). In a few lines: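 Automated image analysis traced neurites (processes >10 um) from valid cell bodies after Hoechst and βIII-tubulin staining. hNN cells from H9 embryonic stem cells, 48 h exposure. Fitted bidirectionally against DMSO.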
Assay [17] deals with AR (gene 367) (UniProt P10275). Kind of assay: ACEA_AR_agonist_80hr: ACEA Biosciences xCELLigence Real-Time Cell Analysis on Androgen Receptor Agonism for Proliferation (AID 2283783).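 Also: hits increase impedance growth signal above DMSO baseline.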 In a few lines: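 Proliferation of 22Rv1 prostate cancer cells tracked by electrical impedance, endpoint taken at 80 hours after dosing. Eight-point 1:4 dilutions from 100 uM maximum final, duplicate; testosterone and MG132 as positive controls, assay media as negative.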
Sequence of AR (gene 367) (P10275 whole entry, looked up): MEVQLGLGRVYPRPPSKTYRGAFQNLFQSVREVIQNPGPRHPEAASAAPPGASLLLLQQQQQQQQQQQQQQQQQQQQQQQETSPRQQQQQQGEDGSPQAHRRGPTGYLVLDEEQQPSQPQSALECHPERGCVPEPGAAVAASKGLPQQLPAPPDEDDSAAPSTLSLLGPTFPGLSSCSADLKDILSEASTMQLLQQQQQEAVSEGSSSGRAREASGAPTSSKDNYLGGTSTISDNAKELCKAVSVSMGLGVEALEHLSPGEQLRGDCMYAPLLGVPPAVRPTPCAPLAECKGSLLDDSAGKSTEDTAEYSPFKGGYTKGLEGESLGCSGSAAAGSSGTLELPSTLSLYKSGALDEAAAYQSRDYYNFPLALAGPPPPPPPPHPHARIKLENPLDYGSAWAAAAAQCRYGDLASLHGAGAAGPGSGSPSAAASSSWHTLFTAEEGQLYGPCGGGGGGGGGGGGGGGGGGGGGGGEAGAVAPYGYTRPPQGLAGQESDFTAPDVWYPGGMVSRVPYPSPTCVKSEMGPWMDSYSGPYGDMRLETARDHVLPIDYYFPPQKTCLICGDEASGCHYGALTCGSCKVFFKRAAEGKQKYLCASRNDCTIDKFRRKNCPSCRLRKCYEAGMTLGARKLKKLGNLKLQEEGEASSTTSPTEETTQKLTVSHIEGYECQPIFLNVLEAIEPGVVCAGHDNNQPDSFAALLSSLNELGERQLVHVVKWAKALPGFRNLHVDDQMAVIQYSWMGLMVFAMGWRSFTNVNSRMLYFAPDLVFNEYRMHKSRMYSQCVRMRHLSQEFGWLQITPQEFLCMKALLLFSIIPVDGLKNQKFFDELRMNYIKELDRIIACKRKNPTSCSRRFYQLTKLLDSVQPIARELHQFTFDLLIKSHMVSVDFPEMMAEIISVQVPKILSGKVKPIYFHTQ

For assay [18], the system named is zebrafish Androgen Receptor (AR), gene 100005148. Kind of assay: ATG_zfAR_XSP1: Attagene TRANS-FACTORIAL Multi-Species (XSP1) HepG2 Assay for zebrafish Androgen Receptor (AR) (AID 2283771). In a few lines:
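HepG2 cells were transiently transfected with a zebrafish AR-GAL4 reporter system and partially stimulated with 3 nM 6-alpha-fluorotestosterone. Reporter mRNA was measured after 24 h dosing by RT-PCR with capillary electrophoresis, and gain-of-signal was fitted relative to DMSO.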

Assay [19] has as its target Estrogen receptor (Homo sapiens) (UniProt P03372). Kind of assay: ATG_hERa_XSP1: Attagene TRANS-FACTORIAL Multi-Species (XSP1) HepG2 Assay for human Estrogen Receptor (ESR1) (AID 2283780). In a few lines: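 HepG2 cells transiently transfected with GAL4-UAS reporter units and chimeric NR-Gal4 constructs; 24 h after dosing, reporter mRNA quantified by RT-PCR and capillary electrophoresis. Medium contained 3 nM 6-alpha-fluorotestosterone; activity fitted as gain-of-signal versus DMSO.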

Inconclusive results are not listed. Calls of active or inactive are those of the source. The calls were made as follows: active = hit-call score of the fitted dose curve at least 0.9, where 1 is the maximum; inconclusive = response in the unintended direction; inactive = score below 0.9.

Sequence of Luciferin 4-monooxygenase (Photinus pyralis) (P08659 whole entry, looked up): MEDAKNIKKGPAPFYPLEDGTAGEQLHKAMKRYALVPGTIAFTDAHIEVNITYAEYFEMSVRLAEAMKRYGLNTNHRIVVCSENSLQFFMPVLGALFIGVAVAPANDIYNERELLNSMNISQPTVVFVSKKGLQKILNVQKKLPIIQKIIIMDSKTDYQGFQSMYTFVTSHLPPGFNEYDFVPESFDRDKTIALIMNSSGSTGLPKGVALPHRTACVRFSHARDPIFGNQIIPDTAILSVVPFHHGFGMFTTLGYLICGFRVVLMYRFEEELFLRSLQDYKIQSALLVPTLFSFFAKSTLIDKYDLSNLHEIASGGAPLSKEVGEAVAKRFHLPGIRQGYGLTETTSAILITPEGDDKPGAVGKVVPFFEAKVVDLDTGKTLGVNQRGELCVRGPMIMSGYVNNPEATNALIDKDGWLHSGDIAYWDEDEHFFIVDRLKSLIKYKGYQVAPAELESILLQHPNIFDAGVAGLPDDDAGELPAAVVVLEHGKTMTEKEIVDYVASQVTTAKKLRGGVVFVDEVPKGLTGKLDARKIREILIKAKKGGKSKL
Sequence of chicken Estrogen Receptor (ESR1), ESR1 (gene 396099) (P06212 whole entry, looked up, the tested form may be a part): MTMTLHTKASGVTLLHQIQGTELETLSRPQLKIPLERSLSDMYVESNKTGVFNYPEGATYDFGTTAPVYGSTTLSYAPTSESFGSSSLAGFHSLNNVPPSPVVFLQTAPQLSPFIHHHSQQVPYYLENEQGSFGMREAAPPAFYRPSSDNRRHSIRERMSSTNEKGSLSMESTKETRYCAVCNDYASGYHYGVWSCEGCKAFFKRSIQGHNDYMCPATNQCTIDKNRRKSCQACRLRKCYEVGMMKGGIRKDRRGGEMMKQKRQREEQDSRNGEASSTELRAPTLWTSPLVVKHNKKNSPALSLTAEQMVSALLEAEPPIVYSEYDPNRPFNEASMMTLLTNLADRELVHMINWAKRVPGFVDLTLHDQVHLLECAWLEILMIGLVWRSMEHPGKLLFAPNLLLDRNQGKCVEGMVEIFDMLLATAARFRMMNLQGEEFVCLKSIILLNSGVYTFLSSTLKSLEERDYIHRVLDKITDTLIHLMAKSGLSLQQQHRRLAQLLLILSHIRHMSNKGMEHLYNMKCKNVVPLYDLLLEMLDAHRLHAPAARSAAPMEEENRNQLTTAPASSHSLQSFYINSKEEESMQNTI
Sequence of zebrafish Estrogen Receptor (ESR1), esr1 (gene 259252) (P57717 whole entry, looked up, the tested form may be a part): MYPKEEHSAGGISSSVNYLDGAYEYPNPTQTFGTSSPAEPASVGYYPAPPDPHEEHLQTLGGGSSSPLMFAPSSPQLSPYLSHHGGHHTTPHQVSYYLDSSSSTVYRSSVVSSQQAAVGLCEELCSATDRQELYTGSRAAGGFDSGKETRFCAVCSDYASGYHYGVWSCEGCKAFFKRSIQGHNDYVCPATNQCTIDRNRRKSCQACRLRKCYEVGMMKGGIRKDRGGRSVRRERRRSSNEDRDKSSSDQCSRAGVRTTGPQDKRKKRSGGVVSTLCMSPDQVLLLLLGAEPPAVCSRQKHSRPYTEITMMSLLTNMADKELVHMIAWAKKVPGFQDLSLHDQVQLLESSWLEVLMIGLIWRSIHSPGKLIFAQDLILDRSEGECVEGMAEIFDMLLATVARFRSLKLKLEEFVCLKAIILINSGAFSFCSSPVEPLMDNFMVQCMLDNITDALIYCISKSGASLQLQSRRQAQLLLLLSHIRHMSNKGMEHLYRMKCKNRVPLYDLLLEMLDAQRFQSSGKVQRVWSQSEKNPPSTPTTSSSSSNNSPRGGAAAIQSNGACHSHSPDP
Sequence of Estrogen receptor (Homo sapiens) (P03372 whole entry, looked up, the tested form may be a part): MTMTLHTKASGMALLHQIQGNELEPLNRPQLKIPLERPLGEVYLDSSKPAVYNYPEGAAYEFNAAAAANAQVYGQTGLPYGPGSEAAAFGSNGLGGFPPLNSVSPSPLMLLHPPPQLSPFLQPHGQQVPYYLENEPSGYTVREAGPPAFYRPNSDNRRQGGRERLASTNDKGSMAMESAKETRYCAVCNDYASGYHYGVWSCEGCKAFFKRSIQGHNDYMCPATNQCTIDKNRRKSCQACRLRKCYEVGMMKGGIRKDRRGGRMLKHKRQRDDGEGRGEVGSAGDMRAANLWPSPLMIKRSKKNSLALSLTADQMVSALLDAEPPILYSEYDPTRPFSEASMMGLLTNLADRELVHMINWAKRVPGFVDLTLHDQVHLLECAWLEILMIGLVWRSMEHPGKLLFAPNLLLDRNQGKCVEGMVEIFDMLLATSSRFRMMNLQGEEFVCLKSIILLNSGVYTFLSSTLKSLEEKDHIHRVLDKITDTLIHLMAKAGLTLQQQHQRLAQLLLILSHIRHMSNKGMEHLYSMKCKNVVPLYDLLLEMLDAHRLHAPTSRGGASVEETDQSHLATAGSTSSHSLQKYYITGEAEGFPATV

As to `Nc1ccc(Cc2ccc(N)cc2)cc1`, the result in [1] and in assay [2] was inactive. In addition, the AC50 in assay [3] was 28.1 µM (active).

Regarding `CCCCOC(=O)c1ccccc1C(=O)OCc1ccccc1`, the call in [1] and in assay [4] was inactive. Also, the AC50 in [5] was 26.6 µM (active); in assay [6], 6.82 µM (active); in [7], 9.27 µM (active); in assay [3], 24.7 µM (active); in [8], 7.32 µM (active); in [9], 7.24 µM (active). For the same compound, the values for the AC50 in [10], in assay [11] and in assay [12] were 7.78 µM (active), 9.3 µM (active) and 34 µM (active), respectively.

For `C=CCc1ccc2c(c1)OCO2`, the compound was classed as inactive in [1], in assay [3] and in assay [13].

As to `Nc1ccc(N=Nc2ccccc2)cc1`, the figures for the AC50 in assay [1] and in assay [13] were 3.16 µM (active) and 5.24 µM (active), respectively. In [3], the outcome was inactive.

For `CO[C@@H]1[C@H](OC(=O)NC(=O)CCl)CC[C@]2(CO2)[C@H]1[C@@]1(C)O[C@@H]1CC=C(C)C`, the result in assay [14], in assay [15], in assay [16] and in assay [1] was inactive. Further, the AC50 in [3] is 3.27 µM (active); in [12], 0.0978 µM (active).

For `CCC(C)c1ccc(O)cc1` (configuration not stated), in assay [1], the outcome was inactive. The AC50 in assay [2] was 50 µM (active); in assay [3], 61.6 µM (active); in assay [13], 89.2 µM (active).

Regarding `Nc1ccc(Cl)cc1N`, the values for the AC50 in assay [1] and in [3] were 9.28 µM (active) and 50 µM (active), respectively. Besides, the result in assay [13] and in assay [17] was inactive.

Regarding `Oc1ccccc1Cl`, the call in assay [1] was inactive.

Turning to `CN(C)c1ccc(C(=O)c2ccc(N(C)C)cc2)cc1`, the AC50 is 11.6 µM (active) in [1], 9.62 µM (active) in assay [3] and 1.51 µM (active) in [13].

Consider `Cc1ccc(N)cc1`, for which the compound was classed as inactive in [1], in assay [2] and in assay [3]. The AC50 in assay [12] is 40.9 µM (active).

On to `Clc1ccc(Cl)c(Cl)c1`, for which the call in assay [15], in assay [16], in assay [3] and in assay [12] was inactive.

Take `CCCCCOC(=O)c1ccccc1C(=O)OCCCCC`: the compound was called inactive in [4], in [18], in assay [5], in [8] and in assay [9]. For the same compound, the AC50 is 40.7 µM (active) in assay [6]; 27.3 µM (active) in assay [7]; 67.9 µM (active) in [3]; 27 µM (active) in [10]; 24.2 µM (active) in assay [19]; 26.8 µM (active) in assay [11].

For the compound `c1ccc(N=Nc2ccccc2)cc1`, the compound was classed as inactive in assay [3].

As to `Cc1ccc([N+](=O)[O-])cc1`, the compound was classed as inactive in [2] and in assay [3].

Turning to `Cn1cc(-c2ccccc2)c(=O)c(-c2cccc(C(F)(F)F)c2)c1`, in assay [3], the AC50 is 50 µM (active).

With `N#CC(Br)Br`, the result in assay [3] was inactive.

Turning to `c1ccc(C2CO2)cc1` (configuration not stated), the outcome in assay [2] and in assay [3] was inactive.

`COP(=S)(OC)SCN1C(=O)c2ccccc2C1=O`: the AC50 in [3] was 64.7 µM (active).

Turning to `COC(=O)c1ccccc1N`, the compound was classed as inactive in assay [1] and in assay [13].
